# Source: PubChem BioAssay AID540335 (Broad Institute, 2011)
# About 270 (21%) of roughly 1,300 compounds were called active. Only a sample is shown. Potency and affinity values are given separately. Unmarked numbers belong to inactive results.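 The calls were made as follows: active = dose-dependent rise or fall in viability, either side of zero, with half-maximal concentration at or below a set limit; inconclusive = flat curve at 30 to 70% viability loss, or poor fit; inactive = flat within 30% either way, or potency beyond limit.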
# Experiment: proliferation inhibition in MITF-low A375 cells – cell-based, cherry-pick samples, set 2, counter-screen for MITF modulator project, dose response (AID 540335);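 also: A375 human melanoma cells which do not depend on MITF; 0% = median of neutral control wells and 100% = double that signal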
# Details: CellTiter-Glo ATP luminescence, 24 h; series mostly up to 35 µM; activity change, negative = decreased viability: at the top concentration
row,Structure (SMILES),"activity change, negative = decreased viability"
1,O=C(/C=C\c1ccccc1)NCC(=O)N/N=C/c1ccc(O)cc1O,-16.7%
2,CC1CCN(CC(CS(=O)(=O)c2ccc([N+](=O)[O-])cc2)N2CCC(C)CC2)CC1 (stereo unspecified),5.07%
3,CCc1ccc(-c2cc(C(=O)Nn3cnnc3)c3ccccc3n2)cc1,-19.7%
4,Cc1cc(C)cc(NC(=O)c2ccc([N+](=O)[O-])o2)c1,-28%
5,O=C(CS(=O)c1ccc(C(F)(F)F)cc1[N+](=O)[O-])Oc1ccccc1 (stereo unspecified),0.077%
6,Cc1ccccc1-c1nc(CN2CCC(C(=O)NCCCN3CCCC(C)C3)CC2)c(C)o1 (stereo unspecified),-2.83%
7,Cc1cc(C)c2nc3nc(C)cc(C)c3c(N)c2c1,-9.13%
8,Cc1cc(C)c2c(N)c(C(=O)N/N=C/c3ccccc3)sc2n1,12.6%
9,Cc1oc(-c2ccc(Cl)cc2)nc1CN1CCC(C(=O)NCCCN2CCCC(C)C2)CC1 (stereo unspecified),-19.6%
10,FC(F)(F)c1cc(CCN2CCNC[C@@H]2Cc2ccccc2)cc(C(F)(F)F)c1,-94.9%
11,O=C(N/N=C\c1ccc([N+](=O)[O-])s1)c1cncc(Br)c1,-26.1%
12,C#CCCc1ccccc1/C=[N+](/C)[O-],3.43%
13,N#C/C(=C(/O)c1ccc([N+](=O)[O-])o1)c1nc2ccccc2[nH]1,-27.3%
14,O=C(COc1ccc2c(c1)CCC2)N1CCc2ccccc21,8.68%
15,O=C(CCl)N1c2ccccc2SCC1c1ccccc1 (stereo unspecified),-37%
16,O=C(Cn1ncc(Cl)c(Cl)c1=O)N1CCOCC1,38.5%
17,CC(=O)Nc1ccc(S(=O)(=O)NC2=C(N3CCN(C)CC3)C(=O)c3ccccc3C2=O)cc1,-33.5%
18,O=C(Nc1cnc2ccccn2c1=O)c1ccc(F)cc1,4.12%
19,CN(C)c1nc(C=C(C#N)C#N)c(Cl)n1-c1ccc(F)cc1,-10.1%
20,O=[N+]([O-])c1ccc(/C=N/n2cnc3ccccc32)s1,-23.5%
21,CC1CCCC(NC(=O)NC(=O)CCl)C1C (stereo unspecified),-12.3%
22,Cc1ccc(NC(=O)Cn2ncc(Cl)c(Cl)c2=O)cc1S(=O)(=O)N1CCCCC1,-14.3%

row,Structure (SMILES),"activity change, negative = decreased viability"
1,Cc1cc(Br)ccc1NC(=O)CNC(=O)Cn1ncc(Cl)c(Cl)c1=O,-5.62%
2,Cn1nnnc1Sc1ncnc2scc(-c3ccc(C#N)cc3)c12,29.3%
3,CCN1c2ccccc2NC2N=C(OC)C(c3ccccc3)C21 (stereo unspecified),-35.9%
4,COCCN(CC(=O)NC1CCCCC1)C(=O)/C=C/C(=O)c1ccc(OC)cc1O,10.5%
5,Cc1ccc(-c2c[n+](Cc3ccc(Cl)cc3)c3n2CCC3)cc1,-3.64%
6,Cc1[nH]c2ccccc2c1C(=O)CCl,-3.71%
7,CC(C)C(CCNC1CCN(C)CC1)c1ccc(Cl)cc1 (stereo unspecified),-4.07%
8,CCN1CCN(C2=C(NS(=O)(=O)c3ccc(Br)cc3)C(=O)c3ccccc3C2=O)CC1,-15.8%
9,CC1CCC(C(C)C)C(OC(=O)C[n+]2cc(-c3ccc(Cl)cc3)n3c2CCCCC3)C1 (stereo unspecified),-67.3%
10,O=C(O)c1cccc(NC(=S)N/N=C/c2ccccn2)c1,-11.9%
11,Cc1ccc(C(=O)c2no[n+]([O-])c2C(=O)c2ccc(C)cc2)cc1,-8.72%
12,COc1ccc(C(=O)/C=C/C(=O)N(CC(=O)NC2CCCCC2)Cc2ccccc2)c(O)c1,-10.6%
13,O=C(Nc1ccc(Cl)c(S(=O)(=O)N2CCOCC2)c1)c1ccc(OCC2CCCO2)cc1 (stereo unspecified),-37.8%
14,O=C(Nc1ccccc1N1CCOCC1)c1ccc([N+](=O)[O-])s1,-14.6%
15,O=C(Nc1nc(-c2ccccn2)cs1)c1ccc(F)c(S(=O)(=O)N2CCOCC2)c1,-27.2%
16,COc1ccc(/C=C2\SC(=O)N(CCCC(=O)Nc3cc(Cl)ccc3C(=O)O)C2=O)cc1,10.5%
17,Cn1cccc1-c1cc(C(=O)N/N=C/c2cc(Br)ccc2O)[nH]n1,-30%
18,CCOC(=O)CSC1=NC(=O)/C(=C/c2ccc(OC)cc2)S1,-20.9%
19,N/C(=N\OC(=O)c1ccc(Cl)cc1Cl)c1ccncc1,5.82%
20,COCc1cc(C)nc2sc(C(=O)Nc3ccc(OC)cc3)c(N)c12,-2.81%
21,CN1CCN(CCCOc2ccc(-c3ccccc3)cc2)CC1,-0.67%
22,O=C1c2ccccc2C(=O)N1CCOc1ccccc1,-1.42%

row,Structure (SMILES),"activity change, negative = decreased viability"
1,CN=c1scc(-c2ccccc2F)n1/N=C/c1ccc[nH]1,-31.4%
2,Cc1ccc(NC(=O)CCC(=O)N/N=C/c2ccc([N+](=O)[O-])o2)cc1C,-3.7%
3,CC1CC(C)C[N+](=C2C=C(N3CCCC3)CC(C)(C)C2)C1 (stereo unspecified),-15.3%
4,O=C(Cn1cc(/C=C\[N+](=O)[O-])c2ccccc21)Nc1ccccc1,-0.096%
5,Cc1ccc(NC(=O)c2ccc([N+](=O)[O-])o2)cc1S(=O)(=O)N1CCOCC1,13.3%
6,COc1ccc2oc(C(=O)Nc3ccc(S(=O)(=O)N(C)C4CCN(C)CC4)cc3)c(C)c2c1,-26.3%
7,C/C(=N\NC(=O)C(C)Oc1ccc([N+](=O)[O-])cc1)c1ccccn1 (stereo unspecified),-25.9%
8,CC(Oc1ccccc1)C(=O)Nc1nc(-c2ccccn2)cs1 (stereo unspecified),-9.16%
9,CC(C)C(=O)N1CCN(c2ccc(NC(=O)c3ccc([N+](=O)[O-])o3)cc2)CC1,17.6%
10,CC(C)(C)NC(=O)CCN(/N=C/c1ccc([N+](=O)[O-])o1)C1=NS(=O)(=O)c2ccccc21,-15.5%
11,Cc1c(N=C2C=CC(=O)c3ccccc32)c(=O)n(-c2ccccc2)n1C,-31%
12,COc1cc(/C=N/NC(N)=O)c(Br)cc1OCC(=O)Nc1ccccc1C,-37.4%
13,COc1ccc(S(=O)NC2CCCCC2)c(OC)c1C (stereo unspecified),-1.99%
14,COc1cc(CN2CCC(Cc3ccccc3)CC2)cc(OC)c1OC,-6.84%
15,O=C(c1nnsc1S(=O)(=O)c1ccc(Cl)cc1)N1CCOCC1,-5.83%
16,Cc1cc(C)c[n+](C2=C([O-])c3ccccc3C(=O)/C2=N\S(=O)(=O)c2cccs2)c1,-36.8%
17,O=C(CCl)Nc1cccc(Oc2ccccc2)c1,-29.8%
18,CC(=O)N1CCc2c(sc(NC(=O)c3ccc([N+](=O)[O-])o3)c2C#N)C1,9.03%
19,CN(c1cccc(NC(=O)COc2ccc(Cl)cc2Cl)c1)S(C)(=O)=O,-2.24%
20,O=C(CC(=O)c1ccccc1)Nc1ccccn1,3.43%
21,O=C1Nc2ccc(Br)cc2/C1=C/C(=O)c1ccc2c(c1)OCO2,20.9%
22,COc1ccc(/C=N/Nc2cc(C)nc(-n3nc(C)cc3C)n2)c(OC)c1,-25.2%

row,Structure (SMILES),"activity change, negative = decreased viability"
1,Cc1ccc(S(=O)(=O)/N=C2\C(=O)c3ccccc3C([O-])=C2n2cc[n+](CCC(C)C)c2)cc1,-33.9%
2,CCC(=O)N1CCN(c2ccc(NC(=O)c3ccc([N+](=O)[O-])o3)cc2)CC1,8.91%
3,CCN(CC)CCNC(=O)c1c(C)n(-c2ccccc2)c2cc(Br)c(OC)cc12,-49.1%
4,O=C(Cn1ncc(Cl)c(Cl)c1=O)N1CCN(Cc2ccccc2)CC1,62.3%
5,O=C(Cn1ncc(Cl)c(Cl)c1=O)c1ccc(Cl)cc1,84.6%
6,O=C(COC(=O)CCN1C(=O)/C(=C\C=C\c2ccccc2)SC1=S)Nc1cc(F)ccc1F,0.586%
7,CC(C)(C)c1ccc(C(=O)Nc2sc3c(c2C(=O)O)CCC3)cc1,-11.3%
8,CCN1/C(=C/c2cc[n+](C)cc2)C=Cc2cc(C)ccc21,-23.4%
9,O=C(Nc1ccc(F)cc1F)c1cc2ccccc2oc1=O,-5.16%
10,CC1CCC/C=C/C(=O)c2c(O)cc(O)cc2CC(=O)O1 (stereo unspecified),10.8%
11,COc1ccc(C(=O)/C=C/C(=O)N(CC(=O)NC2CCCCC2)Cc2ccccc2OC)c(O)c1,-5.15%
12,O=C1CCC2S/C(=C/Nc3ccc(C(F)(F)F)cc3)C(=O)N12 (stereo unspecified),15.7%
13,CCCC(=O)N1CCN(c2ccc(NC(=O)c3ccc([N+](=O)[O-])o3)cc2Cl)CC1,27.2%
14,COc1ccc(NC(=O)CCC(=O)N/N=C/c2ccc([N+](=O)[O-])s2)cc1,-23.2%
15,CCCCNC(=O)Nc1ccc(C2SCCS2)cc1,-14.6%
16,O=C(Nc1ccccn1)c1ccc(Br)s1,-8.96%
17,N=c1n(CC(=O)c2ccc(Br)cc2)c2ccccc2n1Cc1ccccc1,-96.7%
18,O=C(N/N=C/c1ccc([N+](=O)[O-])s1)c1cccc(Br)c1,-11.5%
19,Cc1ccc(NCC(=O)N/N=C\c2ccc([N+](=O)[O-])o2)cc1,-7.59%
20,Cc1c(C(=O)Nc2ccc(S(=O)(=O)N(C)C3CCN(C)CC3)cc2)oc2c(Cl)cccc12,-68.5%
21,COc1cc(SC)ccc1C(=O)Nc1ncc(C)s1,-13.6%
22,COc1cc(SC)ccc1C(=O)Nc1ccc(Br)cn1,-6.11%

row,Structure (SMILES),"activity change, negative = decreased viability"
1,O=C(CNC(=O)c1ccccc1)N/N=C/c1ccc([N+](=O)[O-])s1,-17.8%
2,O=C(Nc1cccc(S(=O)(=O)N2CCCCC2)c1)c1ccc([N+](=O)[O-])o1,-10.1%
3,Cc1nc2ccccn2c1C(=O)N/N=C/c1ccc([N+](=O)[O-])o1,-19.2%
4,Cc1nc(SCC(=O)Nc2ccc(CN3CCCC3)cc2)c2c(C)c(C)sc2n1,-4.46%
5,Cc1ccc2oc(C(Cl)(Cl)Cl)cc(=O)c2c1,-16.5%
6,O=C(Nc1cccnc1Cl)c1cc(-c2ccco2)on1,7.02%
7,CCN(CC)S(=O)(=O)c1ccc(N2CCCC2)c(NC(=O)c2ccc([N+](=O)[O-])o2)c1,-10.5%
8,O=C(Nc1ccc(N2CCN(C(=O)c3ccccc3)CC2)cc1)c1ccc([N+](=O)[O-])o1,37.8%
9,O=C(CCl)N1CCN(S(=O)(=O)c2ccc3c(c2)CCC3)CC1,-14%
10,Cc1cc(C)c2c(N)c(C(=O)Nc3ncc(C)s3)sc2n1,-18.7%
11,O=C(Nc1ccccc1)NN(C(=O)CCl)c1ccccc1,-6.28%
12,O=C(CCl)N(c1ccccc1)c1c[nH]c2ccccc12,-4.62%
13,N#C/C(=C\c1ccc(OCc2ccc(C(=O)O)cc2)cc1)C(=O)N1CCOCC1,-3.63%
14,O=C(C#Cc1ccccc1)c1cccc([N+](=O)[O-])c1,3.14%
15,COc1ccc(C)cc1Nc1nc(N)c2cc(OC)c(OC)cc2n1,-21.9%
16,COc1cccc(-c2ccc3c(N)c(C(=O)NC4CC4)sc3n2)c1,13.8%
17,O=C(Nc1ccc([N+](=O)[O-])cc1)c1ccccc1,-0.714%
18,O=C(O)c1ccc(C(=O)Nc2ccc(F)cc2)cc1,-13.5%
